# PubChem BioAssay AID1259343 (VanderVen Lab, College of Veterinary Medicine, Cornell …, 2017)
# About 2,900 (47%) of roughly 6,200 compounds were called active. Rule as the data show it: active = inhibition above about 50%; inactive = the rest. The set was probably picked from earlier hits. This is one part of the list.
# Experiment: Mycobacterium tuberculosis growth inhibition, primary screen (AID 1259343)
# Conditions: inhibition: at 10 µM, active compounds read high; outcome: 10 uM
row,Structure (SMILES),inhibition
1,CC(C)(C)C(=O)NCCc1cn(-c2ccccc2)c2ccccc12,42.6% (inactive)
2,Cc1ccc2c(CC(=O)NC(C)C3CC4CCC3C4)coc2c1 (configuration not stated),12.9% (inactive)
3,COc1cccc(C2c3c(oc4cc(C)c(C)cc4c3=O)C(=O)N2c2nccs2)c1OC (configuration not stated),-18.6% (inactive)
4,CCCc1cnc(-c2ccc(C)c3ncccc23)nc1,8.84% (inactive)
5,CC(C)(C)C(=O)NC(=S)NCCc1ccccc1,58.1% (active)
6,COC(F)(C(=O)Nc1ccc(C)c(Br)c1)C(F)(F)F (configuration not stated),56.7% (active)
7,NC(=O)c1ccc(-c2nc(-c3ccc4c(c3)OCCO4)c(-c3ccccn3)[nH]2)cc1,40.2% (inactive)
8,CCS(=O)(=O)c1ccc(-c2cccc(NS(=O)(=O)c3ccc(C)cc3C)c2)nn1,99.5% (active)
9,Cc1csc(C(C#N)=Cc2cccc(O)c2)n1,88.7% (active)
10,CC(C)=CCC1=C(O)c2ccccc2C(=O)C1=O,101% (active)
11,Cc1[nH]c2ccccc2c1N=Nc1ccc2c(c1)OCO2,89.7% (active)
12,Cc1cccc(-c2ccc(NC(=O)C3CCN(C(=O)CSc4ccncc4)CC3)cc2)c1,74.8% (active)
13,Cc1n[nH]c(C)c1CCCCCCOc1ccc(F)cc1,87.3% (active)
14,C=C1C2CC[C@@]3(C)[C@H](c4ccoc4)OC(=O)C[C@]13O[C@H]1CC(O)C(C)(C)C(CC(=O)OC)[C@@]21C (some centres not stated),79.9% (active)
15,Cc1ccc(NC(=O)c2cc(C)n(C3CC3)c2C)c(C)c1,12.4% (inactive)
16,CCCc1cc(=O)oc2cc(OC(C)C)c(Cl)cc12,23.5% (inactive)
17,COc1ccc(CC2CN(Cc3ccc(OC)c(F)c3)CCO2)cc1 (configuration not stated),30.9% (inactive)
18,CCc1ccc(OCCn2c(CO)nc3ccccc32)cc1,34.1% (inactive)
19,CCc1cc(C(=O)O)c(NC(=O)c2ccccc2C)s1,18.1% (inactive)
20,C=CCn1cnnc1SCC(=O)Nc1ccc(Br)c(C)c1,101% (active)
21,O=C(O)c1cc(Br)ccc1N=Cc1nc(-c2ccc(Cl)cc2)oc1O,50.4% (active)
22,CC(=O)Nc1ccc(-c2csc(NC(=O)C3Cc4ccccc4O3)n2)c(F)c1 (configuration not stated),16.7% (inactive)
23,Cc1nc(-c2cc(Br)cs2)sc1C(=O)O,19.5% (inactive)
24,CC1CCc2c(sc3nc(C(C)C)nc(N4CCN(C(=O)Nc5c(Cl)cccc5Cl)CC4)c23)C1 (configuration not stated),10.7% (inactive)
25,CC(NC(=O)c1ccc([N+](=O)[O-])o1)C1CC2CCC1C2 (configuration not stated),101% (active)
26,O=C1N(c2ccc3c(c2)OCO3)C(c2ccc3c(c2)OCO3)C1(F)F (configuration not stated),102% (active)

row,Structure (SMILES),inhibition
1,COc1cccc2c1C(=O)c1c(O)c3c(c(O)c1C2=O)C[C@@](O)(C(C)=O)C[C@@H]3O[C@H]1C[C@H](N)[C@H](O)[C@H](C)O1,38.2% (inactive)
2,CC1CCCN(S(=O)(=O)NCc2ccccc2Cl)C1 (configuration not stated),-12.8% (inactive)
3,CCCNC(=O)c1ccc(Oc2ccc(F)cc2)cc1,90.3% (active)
4,CC1CCc2sc(-c3nnc(SCc4nc(-c5cccs5)no4)o3)cc2C1 (configuration not stated),5.99% (inactive)
5,CC(SC1CCCC1)C(=O)N1CCCC1 (configuration not stated),52.1% (active)
6,CC(C)c1ccc(C(=O)Nc2sccc2C(=O)N2CCCC2)cc1,16.5% (inactive)
7,Cn1c(CSc2ccccc2)nc2ccccc21,39% (inactive)
8,CC(C)CCNC(=O)c1ncc(Cl)c(Cl)c1Cl,81.3% (active)
9,Cc1cc(NC(=O)c2ccco2)n(-c2nc(C)c(C)c(=O)[nH]2)n1,100% (active)
10,S=c1[nH]nc(-c2ccc(Cl)cc2)o1,41.4% (inactive)
11,O=C(NCC1CCC2(CC1)OCCO2)c1ccc(Cl)cc1F,-19.8% (inactive)
12,CC(=O)Nc1cccc(N=C2NN=C(C34CC5CC(CC(C5)C3)C4)CS2)c1,35.4% (inactive)
13,Cn1c(=O)c2c(ncn2CCOC(=O)c2cc(=O)[nH]c3ccccc23)n(C)c1=O,-7.86% (inactive)
14,OCC1CCCN(c2ncnc3sc4c(c23)CCCC4)C1 (configuration not stated),20.6% (inactive)
15,COc1ccccc1OCCCOc1ccc(C)cc1Br,34.8% (inactive)
16,COc1ccnc(CS(=O)c2nc3ccc(OC(F)F)cc3[nH]2)c1OC (configuration not stated),100% (active)
17,CC(C)Oc1ccc(-c2cc(C(=O)NN=Cc3cccs3)[nH]n2)cc1,68.8% (active)
18,O=S(=O)(c1ccc(Cl)cc1)N1CCCC2CCCCC21 (configuration not stated),23.9% (inactive)
19,Cc1nnc2sc(COc3ccc(Cl)cc3Cl)nn2c1=O,78.4% (active)
20,Cc1ccccc1-c1nnc(CN2CCCC3CCCC32)o1 (configuration not stated),59% (active)
21,O=C(/C=C/c1cc(C(F)(F)F)ccc1Cl)NCc1ccon1,-0.62% (inactive)
22,CCc1ccccc1Oc1nc(NC(C)C)nc2ccsc12,31.8% (inactive)
23,Fc1ccc(Cn2nnc3c(SCc4cccc(F)c4)ncnc32)cc1,73.3% (active)
24,CN(C)C=Nc1nc(-c2ccc3ccccc3c2)cs1,-25.4% (inactive)
25,CC1Cc2cc(CNC(=O)c3cc(C(C)C)nn3C)ccc2O1 (configuration not stated),3.55% (inactive)
26,Cc1cccc(CNC(=O)c2ccc(-c3ccc(Oc4ccccc4)cc3)s2)c1,82.4% (active)
